# Measurements reported in PubChem BioAssay AID1259422 (The Scripps Research Institute Molecular Screening Center, 2018).
# About 9,300 (1.5%) of roughly 640,000 compounds were called active. Many of the other results were omitted from the sample, so actives are more common in it than they were. A number with no mark means an inactive call. No stated cut-off is given here; in the data, active means inhibition above about 32%; inactive means the rest.
# Experiment: TEAD-YAP interaction inhibition, primary screen, TEAD-YAP interaction inhibitor project, luminescence, HEK-TIYL cells (AID 1259422);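 further: 0% = median of test compound wells and 100% = reference inhibitor wells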
# Conditions: TEAD-Gal4/YAP UAS-luciferase luminescence, at 9.12 µM, active compounds read high
row,SMILES,inhibition
1,C=CCSc1nnc2c3ccccc3n(CCc3ccccc3)c2n1,41.4% (active)
2,COc1ccc(-c2nc(Nc3ccc(C)c(F)c3)c3ccccc3n2)cc1OC,-0.35%
3,COc1ccc2[nH]c(=O)c(CN(CCCO)Cc3nnnn3CC3CCCO3)cc2c1 (configuration not stated),5.17%
4,COCCNC(=O)/C(=C/c1cccc([N+](=O)[O-])c1)c1ccccc1,-2.61%
5,COC(=O)c1ccc(C(=O)NCC2CCC3(CCN(Cc4ccccn4)CC3)O2)cc1 (configuration not stated),9.59%
6,CCC(C)c1ccccc1NC(=O)C(C)Cl (configuration not stated),-3.45%
7,COc1ccccc1N1CCN(C(=O)CSCc2ccccc2C)CC1,-42.5%
8,Cc1nnc(SCC(=O)c2ccc3c(c2)OCCO3)o1,-48.4%
9,Cn1cc(-c2cc(Nc3ccc(-n4cnc(N5CCC(O)CC5)n4)cc3)ncc2Cl)cn1,0.35%
10,Fc1ccc(CN2CCOCC2)cc1F,-5.29%
11,Cc1ccc(NC(=O)c2cc(S(=O)(=O)N3CCC(C)CC3)ccc2F)cc1F,-4.47%
12,O=C(NCc1cccnc1)C1CCCN(S(=O)(=O)c2ccc3[nH]c(=O)ccc3c2)C1 (configuration not stated),6.17%
13,O=[N+]([O-])c1ccc(-c2csc(=NCc3cccnc3)n2-c2ccccc2)cc1,-0.76%
14,Clc1ccccc1Nc1nc(N2CCOCC2)c2ccccc2n1,0.09%
15,COc1ccc(C(=O)Nc2cc(C)nn2-c2nc3ccccc3[nH]2)cc1[N+](=O)[O-],10.1%
16,CC1CCN(C2=C(NC3CCCC3)C(=O)c3ccccc3C2=O)CC1,51.5% (active)
17,Cc1cccc(N2CC(O)=C(c3nc4ccccc4c(=O)[nH]3)C2=N)c1C,46.8% (active)
18,CCn1c(SCC(=O)N2CCc3ccccc32)nnc1-c1ccccc1,-0.23%
19,COc1ccc(S(=O)(=O)Nc2ccc3oc(C)c(C(C)=O)c3c2)cc1,54.7% (active)
20,Cc1ccc(OCCSc2nc(N)cc(=O)[nH]2)cc1,-7.78%
21,Cc1cccc(Cc2nnc(CCC(=O)N3CCN(C)C[C@@H]3c3ccccc3)o2)c1,-0.78%
22,O=C(Nc1ccccn1)c1cc2c(s1)CCCC2,93.2% (active)
23,COc1ccc(-c2cnn3c(N4CCOCC4)ccnc23)c(OC)c1,-6.8%
24,O=C(Nc1ccc(C23CC4CC(CC(C4)C2)C3)cc1)c1cccs1,85.4% (active)
25,Cc1cccc(CC(=O)Nc2cnn(-c3cccc(C(=O)N(C)Cc4ccon4)c3)c2)c1,8.24%

row,SMILES,inhibition
1,Cc1cc(C)nc(/N=C(\N)Nc2cccc(C(F)(F)F)c2)n1,36.7% (active)
2,COc1cc2cc(C)c3nnc(SCC(=O)NC(C)(C)C)n3c2cc1OC,-7.33%
3,COCCNC(=O)c1sc2nc(C)nc(N3CCCCC3)c2c1C,8.3%
4,CCc1ccccc1NC(=O)c1ccc(F)c(S(=O)(=O)NC2CCCCCC2)c1,-8.09%
5,O=C(c1ccccc1F)N1CCc2nnc(Cc3ccccc3)n2CC1,6.95%
6,c1ccc(CNc2nc(N3CCN(c4ccccn4)CC3)nc3c2ncn3-c2ccsc2)cc1,-1.71%
7,Cc1cc(C(=O)N2CCOCC2)c2ccccc2n1,6.26%
8,CCOc1ccc(-c2n[nH]c3c2C(c2ccccc2OC)NC3=O)cc1 (configuration not stated),18.1%
9,CC1CCN(S(=O)(=O)c2cc(C(=O)Oc3cccc(NC(=O)c4ccccc4)c3)c(Cl)cc2Cl)CC1,-2.37%
10,Cc1cc(NC(=O)COc2ccccc2Br)no1,-74.2%
11,O=C(CN1CCN(Cc2nc(-c3ccco3)cs2)CC1)NCc1ccc2c(c1)OCO2,-0.64%
12,CCOc1cc(C2C=C(c3cccc([N+](=O)[O-])c3)Nc3ncnn32)ccc1OC(F)F (configuration not stated),-5.43%
13,CCOc1ccc(-c2nc(-c3cccc([N+](=O)[O-])c3)no2)cc1,-19.3%
14,CCc1ccc(CC(=O)N2CC(=O)Nc3ccccc32)cc1,49.8% (active)
15,O=C(CSc1nc(=O)[nH]c2c1CCC2)N1CCCCCC1,1.26%
16,CN(CC(=O)Nc1ccccc1F)CC(=O)Nc1ccccc1Br,-1.95%
17,O=C(N/N=C/c1cc(Br)ccc1O)c1cc(-c2cccs2)[nH]n1,65.8% (active)
18,CCCNc1cc(-c2cccc(N)c2)ncn1,-10.6%
19,Cc1ccc(NC(=O)C(=O)NCCC2CCCCN2S(=O)(=O)c2ccc(C)cc2)cc1 (configuration not stated),17.1%
20,COc1ccc(N2CCN(S(=O)(=O)c3ccc(Cl)cc3)CC2)c([N+](=O)[O-])c1,6.09%
21,CCN(CC)C(=O)CSc1nc2c(C)c(C)ccc2cc1C#N,8.08%
22,COc1ccc(C(=O)N/N=C(\C)CC(=O)Nc2ccccc2)c(OC)c1,-36.2%
23,C=CCn1c(C)cc(C(=O)CC#N)c1C,-18.5%
24,O=C(c1cc2ccccc2oc1=O)N(Cc1ccccc1)c1cccc([N+](=O)[O-])c1,0.25%
25,COc1ccc(C)cc1S(=O)(=O)N1CCN(C)CC1,13.6%

row,SMILES,inhibition
1,O=C(COc1ccc(Cl)cc1Cl)N1CCCc2ccccc21,-11.7%
2,CC(=O)Nc1cc(-c2nc3cc(C(C)C)ccc3o2)ccc1Cl,-35.8%
3,COc1ccc(N2CCN(C(CNC(=O)c3cccs3)c3ccc4c(c3)OCO4)CC2)cc1 (configuration not stated),-22.3%
4,CC(C)C(O)c1ccc2c(c1)CN(Cc1cccc(OCCO)c1)CCO2 (configuration not stated),1.92%
5,CC(=O)Nc1ccc(NC(=O)CCCc2nc(-c3ccc(C(C)(C)C)cc3)no2)cc1,68.3% (active)
6,CC1=C(C(=O)Nc2ccc(Cl)cc2)C(c2c(Cl)cccc2Cl)NC(=O)N1 (configuration not stated),37.4% (active)
7,COc1ccc(CNc2c(-c3ccccc3O)nc3cnccn23)cc1,67.4% (active)
8,CC(C)(C)c1ccc(OCC(=O)Nc2cc([N+](=O)[O-])ccc2O)cc1,77.8% (active)
9,CCOC(=O)c1ccc(S(=O)(=O)NNC(=O)CCN2C(C)CCCC2C)cc1 (configuration not stated),4.62%
10,COc1ccccc1-c1cc2nc(C)c(CCC(=O)Nc3ccccc3C(N)=O)c(C)n2n1,12.4%
11,COCCOC(=O)C1=C(C)NC2=C(C(=O)CC(c3ccccc3)C2)C1c1cc(OC)ccc1OC (configuration not stated),8.28%
12,c1ccc(Nc2nc(Nc3ncccn3)nc3c2ncn3-c2ccccc2)cc1,-25.3%
13,COc1cccc(/C=C/C(=O)NCC(=O)O)c1OC,-11.1%
14,CCOC(=O)N1CCN(S(=O)(=O)c2ccc(C(=O)Nc3ccc(F)cc3F)cc2)CC1,58.1% (active)
15,COc1ccc2nc3c(nc2c1)C(=O)c1ccccc1C3=O,-19.6%
16,CCCOc1c(Cl)cc(/C=C/C(=O)O)cc1OC,4.32%
17,CCOC(=O)N1CCc2c(sc(NC(=O)c3ccc([N+](=O)[O-])s3)c2C#N)C1,3.38%
18,COc1cccc(CC2=NOC(C(=O)NC(C)Cc3ccsc3)C2)c1 (configuration not stated),-35%
19,CN(C)c1ccc(-c2nc3ccc(C(=O)O)cc3s2)cc1,96.5% (active)
20,Cc1cc(NCc2ccccc2)nc(N2CCN(Cc3ccc4c(c3)OCO4)CC2)n1,3.95%
21,Cc1cccc(NC(=O)CC2SC(=Nc3ccccc3)NC2=O)c1 (configuration not stated),3.61%
22,COc1ccc(S(=O)(=O)CCC(=O)Nc2ccc(C)cc2Br)cc1,-9.1%
23,CCOC(=O)C(=O)C(C#N)c1ccc(OC(C)C)cc1 (configuration not stated),2.75%
24,[O-][n+]1onc2c1CCc1[nH]c(-c3ccccc3)nc1-2,41.9% (active)
25,Cn1c(=O)cc(OCC(=O)NCCN2CCOCC2)c2ccccc21,-3.6%

row,SMILES,inhibition
1,COc1cc(Nc2ccnc(Nc3ccncc3)n2)cc(OC)c1OC,3.91%
2,CCOC(=O)C1=C(Cl)c2ccccc2NC1Cl (configuration not stated),2.33%
3,Cn1c(SCC(=O)c2ccc3c(c2)OCO3)nnc1-c1cccs1,-1.64%
4,CCOC(=O)N1CCN(S(=O)(=O)c2ccc(C(=O)Nc3nc(-c4ccccc4)c(C)s3)cc2)CC1,-2.44%
5,CCOC(=O)C1=C(C)N=c2s/c(=C\c3ccc(-c4ccc([N+](=O)[O-])cc4OC)o3)c(=O)n2C1c1ccccc1 (configuration not stated),-12.5%
6,CCCN(CCC)S(=O)(=O)c1ccc2[nH]c(=O)ccc2c1,-11.6%
7,O=c1c(-c2ccon2)coc2cc(O)ccc12,-4%
8,CCc1nnc2sc(-c3ccc(NC(=O)COc4ccccc4[N+](=O)[O-])cc3)nn12,1.75%
9,Cc1ccc(C(C)C)c(OC(=O)c2cc(-c3ccc(Cl)cc3)nc3ccc(C)cc23)c1,-8.87%
10,C/C(CC(=O)Nc1cccc2ccccc12)=N\NC(=O)c1cccnc1,-13.7%
11,O=C(NCCc1ccccc1)c1ccc(OC2CCN(C(=O)C3CCCO3)CC2)cc1 (configuration not stated),40.4% (active)
12,O=C(Cc1ccccc1)NC(c1ccc(Cl)cc1)c1ccc2cccnc2c1O (configuration not stated),82.5% (active)
13,O=C(NC1CCCc2ccccc21)c1ccc2nccnc2c1 (configuration not stated),-5.54%
14,O=C(COC(=O)c1cc(-c2ccccc2)nc2ccccc12)c1ccccc1,-10%
15,COC(=O)C(NNc1ccccc1C)(NC(=O)c1ccc(Cl)cc1)C(F)(F)F (configuration not stated),-4.69%
16,Cc1noc(C)c1S(=O)(=O)N1CCCC(C(=O)Nc2cccc(Cl)c2C)C1 (configuration not stated),3.39%
17,COc1ccc(/C=N/Nc2ncnc3nc[nH]c23)cc1OC,-5.99%
18,Cc1ccc(-c2nn3cc(-c4ccccc4)c4c3n2CCCC4)cc1,-4.85%
19,O=c1oc2ccccc2cc1-c1cn2c(n1)sc1cc(Cl)ccc12,62.5% (active)
20,CCCCCNC(=O)c1cc(C)nc2ccccc12,2.15%
21,COc1cc(C=O)ccc1OS(=O)(=O)c1ccc(Cl)cc1,-7.3%
22,Cc1ccc(NC(=O)c2ccccc2Br)cc1C,-49%
